# From PubChem BioAssay
# The entries come from a sample that favours hits as a whole.
# ST2 IL33 inh = inhibitors of human ST2 (IL1RL1) binding to IL-33, primary screen, biochemical, AlphaLISA; Interleukin-1 receptor-like 1 (Homo sapiens), Q01638; AlphaLISA ST2-Fc/biotin-IL-33 interaction, 1 h; inhibition, % for hits at 17 µM; hit rate 2.3% among 78,000; AID 1259354, 2018; in the data active = inhibition above about 30%
# Target sequence (Q01638 whole entry, looked up): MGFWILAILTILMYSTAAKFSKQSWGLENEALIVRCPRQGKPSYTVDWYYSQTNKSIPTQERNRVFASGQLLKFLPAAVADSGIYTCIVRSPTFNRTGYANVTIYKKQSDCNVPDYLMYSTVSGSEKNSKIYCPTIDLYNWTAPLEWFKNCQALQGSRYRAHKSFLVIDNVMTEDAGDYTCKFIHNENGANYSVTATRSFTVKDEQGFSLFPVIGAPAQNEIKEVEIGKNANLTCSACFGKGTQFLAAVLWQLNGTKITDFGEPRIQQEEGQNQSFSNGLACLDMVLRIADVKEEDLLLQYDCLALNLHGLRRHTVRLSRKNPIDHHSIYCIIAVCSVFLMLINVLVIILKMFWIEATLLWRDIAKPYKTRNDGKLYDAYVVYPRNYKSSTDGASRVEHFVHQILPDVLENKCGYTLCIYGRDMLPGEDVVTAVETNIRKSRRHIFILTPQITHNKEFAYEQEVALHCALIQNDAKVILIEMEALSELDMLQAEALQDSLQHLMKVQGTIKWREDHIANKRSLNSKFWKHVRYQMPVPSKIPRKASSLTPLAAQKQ
# Numbers stand for hits; n = inactive.
SMILES,ST2 IL33 inh
O=C(Nc1c[nH]c(=O)[nH]c1=O)c1ccc(Oc2ccc(C(=O)Nc3c[nH]c(=O)[nH]c3=O)cc2)cc1,36%
CC(=O)c1cccc(N2C(=O)c3ccc(C(=O)c4ccc(C(=O)O)cc4)cc3C2=O)c1,n
CCNc1ccnc(NCc2cccnc2N2CCN(c3ccccc3C)CC2)n1,n
O=C(Nc1ccccc1)c1cc2ccccc2oc1=Nc1cccc(F)c1,n
Cc1ccc(N2C(=O)C3C4C=CC(O4)C3C2=O)cc1[N+](=O)[O-] (stereo unspecified),n
CC1=C(C(=O)OC(C)(C)C)C(c2ccccc2F)C(C#N)=C(N)O1 (stereo unspecified),n
Cc1cnn(-c2ccc3nnc(-c4ccc(Cl)cc4)n3n2)c1,36%
CC1=C([N+](=O)[O-])C(c2ccccc2Cl)NC(=O)N1 (stereo unspecified),n
CC1=C(C(N)=O)C(c2ccc(F)cc2)n2nc(SCc3ccccc3Cl)nc2N1 (stereo unspecified),n
O=C1NN(c2ccc(Cl)c(Cl)c2)C(=O)/C1=C\c1cc2c(cc1[N+](=O)[O-])OCO2,n
O=C(NC1CCN(Cc2ccccc2)CC1)c1cccn1-c1nnc(N2CCCCC2)s1,n
N#Cc1ccc(/C=C2\NC(=O)N(Cc3ccc(Cl)cc3)C2=O)cc1,30%
COC(=O)c1ccc(-c2cc(Cl)cc3c2OC(CNC(=O)C2CCOC(C)(C)C2)C3)cc1 (stereo unspecified),n
CC1(C)CC(=O)C2=C(C1)Nc1sc(C#N)c(N)c1C2c1ccccc1 (stereo unspecified),33.0%
COc1ccc(/C=c2\sc3n(c2=O)CN(c2ccc(C(C)=O)cc2)CN=3)cc1,n
CCN(CC)c1ccc(-c2c(C#N)c(N)nc(OC)c2C#N)cc1,n
Cc1ccc(Nc2nnc(-c3ccc(C)c(S(=O)(=O)NCCO)c3)c3ccccc23)cc1,n
CC(Cc1ccccc1)N1CCC(=O)C2=C1CCCC2 (stereo unspecified),n
O=C(NCc1ccco1)c1cccn2c(=O)c3cc4ccccc4cc3nc12,n
C=CCOc1ccc(C(O)=C2C(=O)C(=O)N(CCN3CCOCC3)C2c2ccccc2OC)cc1 (stereo unspecified),n
O=C1NN(c2ccccc2)C(=O)/C1=C/c1ccccc1OCc1c(F)cccc1Cl,41.0%
CC1CCCCC1N1C(=O)c2ccccc2C1C(=O)NC1CCCCC1 (stereo unspecified),n
N#C/C(=C\Nc1ccc(F)cc1)c1nc(-c2cc3cc(Br)ccc3oc2=O)cs1,n
O=C(O)c1ccc(C(=O)O)c(-c2ccccc2)c1,n
O=[N+]([O-])c1ccc(N2CCN(CCO)CC2)cc1,n
SMILES,ST2 IL33 inh
C/C=C1\[C@H](O[C@@H]2O[C@H](CO)[C@@H](O)[C@H](O)[C@H]2O)OC=C(C(=O)OC)[C@H]1CC(=O)OC[C@H]1O[C@@H](OCCc2ccc(O)cc2)[C@H](O)[C@@H](O)[C@@H]1O,n
O=C(CSc1nnnn1-c1ccccc1)c1ccccc1,n
OC(COCc1ccc2c(c1)OCO2)CN1CCN(c2cccc(Cl)c2)CC1 (stereo unspecified),n
CC(C)c1ccc(/C=C2\Sc3ccccc3C2=O)cc1[N+](=O)[O-],n
CC12C=CC(O1)C1C(=O)N(c3ccccc3Cl)C(=O)C12 (stereo unspecified),n
COc1ccc(CN2C[C@H](O)C[C@H]2c2nc(CS(=O)(=O)c3ccc(C)cc3)no2)cc1,n
O=C(Nc1ccc(F)c(Cl)c1)c1cc2c(=O)n3ccccc3nc2s1,n
Cc1nn(CCO)cc1CN1CCC(n2cc(C3CCCC3)nn2)CC1,n
COc1ccc(N2CCSC2C(=O)c2ccccc2)cc1 (stereo unspecified),32%
O=C(O)Cc1ccccc1[N+](=O)[O-],n
Cc1cccc(/C=C2\CS/C(=C\c3cccc(C)c3)C2=O)c1,55%
CCC1CCCCN1CCNS(=O)(=O)c1cccc2cccnc12 (stereo unspecified),n
Cc1ccc(S(=O)(=O)C2(C(=O)NC3CCCCC3)CC2)cc1,n
CC1CC2c3cccc(C(=O)O)c3C(=O)N2c2ccc(F)cc21 (stereo unspecified),32.0%
O=[N+]([O-])c1ccccc1OCCOc1cccc2cccnc12,n
Cc1cc(C)c(OCCCCN2CCNCC2)c(C)c1,n
CC(C)C(=O)Nc1cccc(NC(=O)c2ccccc2I)c1,n
O=C1C(=Cc2cccn2-c2ccccc2)C(=O)c2ccccc21,31%
N#Cc1c(N)n(-c2ccc(Cl)cc2)c2nc3ccccc3nc12,n
C=CCOC(=O)C1=C(C)OC(N)=C(C#N)C1c1ccc(Br)cc1 (stereo unspecified),n
COc1ccccc1C(=O)Oc1ccc2c(c1)C(C)=CC(C)(C)N2,n
Cn1c(=O)c2c(nc(N3CCOCC3)n2Cc2c(F)cccc2Cl)n(C)c1=O,37%
Cc1nc(N2CCN(c3ccc(F)cc3)CC2)c2c(C)c(C)sc2n1,n
CCN(CC)S(=O)(=O)c1ccc(C(=O)Nc2ccccc2-c2nc3ccccc3s2)cc1,n
O=C(Nc1ccccc1F)c1cc2c(=O)n3ccccc3nc2s1,n
SMILES,ST2 IL33 inh
COc1ccccc1-n1cc(C(=O)N2CCN3C(=O)CNC(=O)C3C2)cn1 (stereo unspecified),n
Fc1cccc2sc(Nc3nnc(-c4ccco4)o3)nc12,n
CCC(C)n1c(=N)c(C#N)cc2c(=O)n3ccccc3nc21 (stereo unspecified),39%
O=[N+]([O-])c1ccc(O)c(C=Nc2ccc(-c3nc4ncccc4o3)cc2)c1,n
CCOc1ccc(/C=C2\N=C(c3ccc(Br)cc3)OC2=O)cc1,n
CC(=O)Nc1ccc(Cl)c(C(=O)N2CCN(CC(=O)N3CCCCC3)CC2)c1,n
O=C(CCS(=O)(=O)c1cc(Br)cc2c1N(C(=O)C1CC1)CC2)N1CCOCC1,n
CS(=O)(=O)c1ccc(CN2C[C@H](O)C[C@H]2c2nc(-c3ccc(C(F)(F)F)cc3)no2)cc1,n
O=C1CCC(=O)N1c1ccc(Sc2ccc([N+](=O)[O-])cc2)cc1,n
Cc1ccc([N+](=O)[O-])cc1S(=O)(=O)Nc1cccc(C(=O)O)c1,n
COc1cc(/C=C2\C(=O)Nc3ccc(Br)cc32)cc(OC)c1O,n
N#Cc1nc(COc2ccccc2Cl)oc1N1CCN(Cc2ccccc2)CC1,58.0%
O=C1OC(c2ccc(Br)cc2)=N/C1=C\C=C\c1ccccc1,n
O=C1NN(c2cc(Cl)cc(Cl)c2)C(=O)/C1=C\c1cccn1-c1ccc([N+](=O)[O-])cc1,n
COc1ccc(CN2C[C@H](O)C[C@H]2c2nc(-c3ccccc3)no2)cc1,n
COc1ccc(C(=O)Nc2cccc(Cl)c2C)cc1Cl,n
CCSc1nc2c(c(=O)n1-c1ccc(F)cc1)SCC2,n
COc1ccc2oc(C(=O)c3ccccc3)c(N)c2c1,35.0%
COc1ccc(OCCOc2cccc(C=O)c2)cc1,n
CC1=NNC(=O)/C1=C(/C)C/C(C)=C1\C(=O)NN=C1C,n
CCOc1ccc(OCC)c(NC(=O)C2CCCN(S(=O)(=O)c3cnc[nH]3)C2)c1 (stereo unspecified),n
CCOC(=O)N1CCN(C(=O)c2ccc(N3CCC(NCCc4ccncc4)CC3)cc2)CC1,n
O=C(Nc1ccccc1[N+](=O)[O-])c1cc(I)ccc1Cl,35%
CCOc1ccc(C(=O)Nc2cccc(Cl)c2)cc1Br,n
O=C1NC[C@@H](CCC(=O)N2CCOCC2)N2C[C@@H](NC(=S)NC3CC3)C[C@@H]12,n
SMILES,ST2 IL33 inh
CCOC(=O)N1CCN(C(=O)c2cn(C(c3ccccc3)c3ccccc3)nn2)CC1,n
COc1ccc(NC(=O)CCCn2c(=O)c3sccc3n(CC(=O)C(C)(C)C)c2=O)cc1,n
CCCc1ccc(CN2CCC(N3CCCC3=O)CC2)o1,n
CC1(C)Cc2ccccc2-c2nnc(-c3ccccc3)n21,n
N#C/C(=C\c1ccco1)c1nc(-c2ccc(Br)cc2)cs1,32%
Cc1cc2n(c1)CCn1c(C)ccc1-2,63%
